Assay: Plasmodium falciparum growth inhibition, primary screen, strain 3D7, DAPI fluorescence, 100 nL (AID 1184);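 also: parasites grown inside human red blood cells in medium with human serum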
Conditions: P. falciparum 3D7 growth, 3 d, higher = more signal
O=C1[C@H]2[C@H]3[C@H](O)[C@H](O)CC(=NOC[C@@H](O)COCc4ccco4)[C@H]3CC[C@H]2C(=O)N1c1cccc(Oc2ccccc2)c1 showed a z-score of 0.499. With COC(=O)CC=C[C@H](C)[C@H](CO)NS(=O)(=O)c1ccc(C)cc1 the z-score was 0.225. Compound CCN1C(=O)[C@H]2[C@H]3[C@H](O)[C@H](O)CC(=NOCc4ccccc4)[C@H]3CC[C@H]2C1=O has a z-score of 0.783. CC(=O)C[C@H](O)[C@@H](NC(=O)OC(C)(C)C)C(C)C showed a z-score of -1.24. C[C@H]1CC[C@@H](C(=O)O)N[C@@H]1c1ccc(C#CCN(C)C)cc1 showed a z-score of -0.0492. In the case of CC(C)=NOCc1ccc(-c2cc(-c3ccccc3)no2)cc1, the z-score was 0.382. Work on COC(=O)CC1OC1[C@H](C)[C@@H](OC)C(C)C (stereo not given in full) yielded a z-score of 0.599. Work on C#CCCCON=C1C[C@@H](O)[C@@H](O)[C@@H]2[C@@H]3C(=O)N([C@@H](C)c4ccccc4)C(=O)[C@@H]3CC[C@H]12 yielded a z-score of -1.46. For CC(=O)OC[C@H]1O[C@H](CCON=C[C@@H](C)[C@H](OCc2ccccc2)C(C)C)C=C[C@@H]1OC(C)=O, the z-score was -0.219. CCOC(=O)[C@H](CC(C)C)NC(=O)CCC1CC(OC(=O)NCCc2ccc(F)cc2)CC2(CCCC(COC(=O)NCc3ccccc3)O2)O1 (stereo not given in full) showed a z-score of -2.06. In the case of CO[C@@H]1COC(=O)CCC[C@@H](C)[C@H](OC)COC(=O)[C@H](Cc2ccccc2)NC(=O)CC=C[C@H]1C, the z-score was -1.34. CC(C)[C@H](NC(=O)OC(C)(C)C)[C@@H](O)CC(=O)OC(C)(C)C showed a z-score of -1.75. COc1ccc(COC(=O)NN=C2C[C@@H](O)[C@@H](O)[C@@H]3[C@@H]4C(=O)N(Cc5ccc6c(c5)OCO6)C(=O)[C@@H]4CC[C@@H]23)cc1 gave a z-score of 0.142. Work on C=CC[C@@H]1C=C[C@H](ON=C2c3cc(OC)ccc3O[C@H](c3cccc(OC)c3)[C@H]2O)[C@@H](CO)O1 yielded a z-score of 0.888. CC(C)(C)N1C(=O)[C@H]2[C@H]3[C@H](O)[C@H](O)CC(=NO[C@@H]4O[C@H](CO)[C@@H](O)[C@H](O)[C@H]4O)[C@@H]3CC[C@H]2C1=O showed a z-score of 2.01. In the case of CC(C)CON=C1C[C@@H](O)[C@@H](O)[C@@H]2[C@@H]3C(=O)N(Cc4ccccc4)C(=O)[C@@H]3CC[C@@H]12, the z-score was -0.388. For O=C(NN=C1C[C@@H](O)[C@@H](O)[C@@H]2[C@@H]3C(=O)N(c4cccc(Oc5ccccc5)c4)C(=O)[C@@H]3CC[C@@H]12)OCc1ccccc1, the z-score was -0.763. Work on CC(=O)OC[C@H]1O[C@H](CCON=C(C)CCC(=O)OC[C@H]2O[C@H](C#Cc3ccccc3)C=C[C@@H]2Oc2ccc(C)cc2)C=C[C@@H]1OC(C)=O yielded a z-score of 0.724. CCOC(=O)CCN1C(=O)[C@H]2[C@H]3[C@H](O)[C@H](O)CC(=NNC(=O)OCc4ccc(OC)cc4)[C@@H]3CC[C@H]2C1=O showed a z-score of -0.688. Compound CCOC(=O)[C@H](Cc1ccccc1)NC(=O)CCC1CC(OC(=O)NCc2ccc3c(c2)OCO3)CC2(CCCC(COC(=O)NCc3ccccc3)O2)O1 (stereo not given in full) has a z-score of -1.76. With CCOC(=O)CCN1C(=O)[C@H]2[C@H]3[C@H](O)[C@H](O)CC(=NOCc4ccccc4)[C@@H]3CC[C@H]2C1=O the z-score was 0.226. Work on C[C@H](c1ccccc1)N1C(=O)[C@H]2[C@@H]3C(=CC[C@H]2C1=O)C(=O)[C@H]1O[C@H]1[C@H]3O yielded a z-score of -1.23. O=C1C[C@@H](O)[C@@H](O)[C@@H]2[C@@H]3C(=O)N(C4CCCCC4)C(=O)[C@@H]3CC[C@H]12 showed a z-score of 0.266. With O=C1CCCC2OC12C(O)CCc1ccccc1 (stereo not given) the z-score was 0.307. O=C1[C@H]2[C@H]3[C@H](O)[C@H](O)CC(=NOCc4ccccc4)[C@H]3CC[C@H]2C(=O)N1c1ccc(F)cc1F gave a z-score of -1.08.
